Assay results published in PubChem BioAssay (NCATS).
Records with an inconclusive call do not appear. The source made the active and inactive calls. The call rests on the fitted dose curve; in most records, active means well fitted curve in the direction sought with a large enough effect; inconclusive means small, poorly fitted or top-dose-only effect, or another doubt; inactive means no such curve, though single readings can be large; an effect the other way counts as inactive or inconclusive.

Legend:
[1] = Quantitative High-Throughput drug screen in 47 multiple myeloma cell lines against the NCATS MIPE library collection: MOLP8_DSMZ cell viability assay (AID 1918977); further: nearly all actives have a fitted effect of over 45% in size
Procedure, shortened: (§1)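 ATP-based luminescence (CellTiter-Glo, 5 min RT incubation) quantified surviving cells following two days' treatment with MIPE 4.0 agents at 37 °C, 5% CO2.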

[2] = Quantitative High-Throughput drug screen in 47 multiple myeloma cell lines against the NCATS MIPE library collection: NCIH929_DSMZ cell viability assay (AID 1918978); further: nearly all actives have a fitted effect of over 35% in size; further: potency means the concentration at half of the fitted maximal effect
Procedure, shortened: as §1

[3] = Quantitative High-Throughput drug screen in 47 multiple myeloma cell lines against the NCATS MIPE library collection: OCIMY1_PLB cell viability assay (AID 1918979); further: series mostly up to about 46 µM; nearly all actives have a fitted effect of over 35% in size
Procedure, shortened: as §1

[4] = Quantitative High-Throughput drug screen in 47 multiple myeloma cell lines against the NCATS MIPE library collection: MM1R_ATCC cell viability assay (AID 1918981); further: nearly all actives have a fitted effect of over 35% in size; further: potency means the concentration at half of the fitted maximal effect
Description: (§2) PI: Beverly A. Mock Ph.D.
(§3) Laboratory of Cancer Biology and Genetics,
(§4) Center for Cancer Research, National Cancer Institute,
(§5) National Institute of Health, Bethesda, Maryland
(§6) Drug resistance and disease progression are common in multiple myeloma (MM) patients, underscoring the need for new therapeutic combinations. […] We hypothesized that effective combinations would reduce MYC expression and enhance p16 activity. […] These preclinical data identify potentially useful drug combinations for evaluation in drug-resistant MM and reveal potential mechanisms of combined drug sensitivity.
(§7) Described herein is the primary MIPE qHTS used to cherrypick compounds. Validated compounds were then further tested for potential synergistic activiy.
(§8) [1] Peat TJ, Gaikwad SM, Dubois W, Gyabaah-Kessie N, Zhang S, Gorjifard S, Phyo Z, Andres M, Hughitt VK, Simpson RM, Miller MA, Girvin AT, Taylor A, Williams D, D'Antonio N, Zhang Y, Rajagopalan A, Flietner E, Wilson K, Zhang X, Shinn P, Klumpp-Thomas C, McKnight C, Itkin Z, Chen L, Kazandijian D, Zhang J, Michalowski AM, Simmons JK, Keats J, Thomas CJ, Mock BA. Drug combinations identified by high-throughput screening promote cell cycle transition and upregulate Smad pathways in myeloma. Cancer Lett. 2023 Aug 1;568:216284. doi: 10.1016/j.canlet.2023.216284. Epub 2023 Jun 24. PMID: 37356470; PMCID: PMC10408729.
(§9) SEQUENCE No. (e.g., 1, 2, 3, etc.); […] (e.g., Cells, Incubation, Reagent, etc.); VALUE and DESCRIPTION.
(§10) 1; Cells; 5 uL; white, solid bottom 1536-well Greiner assay plate.
(§11) 2; Compounds; 23 nL; Kalypsis pin tool (Wako USA) equipped with a 1536-well pin head to transfer to the assay plates.
(§12) 3; Incubation; 48 hours; 37C incubation.
(§13) 4; Reagent;5uL; CellTiter Glo (Promega).
(§14) 5; Detector; 425V; Luminescence; Viewlux PerkinElmer.
(§15) NOTES (numbers refer to Sequence numbers above)
(§16) 1. The cell-based screening methods employed in this study were like those previously published. Briefly, the corresponding myeloma cell lines were screened in 1,536-well plates with 500 cells, 5-uL per well for inhibition of cell viability (assessed by measuring ATP levels with CellTiterGlo).
(§17) 2. NCATS MIPE 4.0 library of approved and investigational drugs were added using the Kalypsis pin tool. Wells treated with DMSO only for 100% viability and media only for 0% viability were used as controls.
(§18) 3. The assay plates were covered and incubated for 48 hours in a 37C, 5% CO2 incubator with controlled humidity.
(§19) 4. After 48 hours, CellTilter-GloTM luminescent substrate mix (Promega) reagent was added to the assay plate and plates we incubated for 5 min at room temperature.
(§20) 5. Signal was measured as median relative luminescence units on a ViewLux (PerkinElmer) multiplate reader.
(§21) [1] Heske CM, Davis MI, Baumgart JT, Wilson K, Gormally MV, Chen L, Zhang X, Ceribelli M, Duveau DY, Guha R, Ferrer M, Arnaldez FI, Ji J, Tran HL, Zhang Y, Mendoza A, Helman LJ, Thomas CJ. Matrix Screen Identifies Synergistic Combination of PARP Inhibitors and Nicotinamide Phosphoribosyltransferase (NAMPT) Inhibitors in Ewing Sarcoma. Clin Cancer Res. 2017 Dec 1;23(23):7301-7311. doi: 10.1158/1078-0432.CCR-17-1121. Epub 2017 Sep 12. PMID: 28899971; PMCID: PMC6636827.

[5] = Quantitative High-Throughput drug screen in 47 multiple myeloma cell lines against the NCATS MIPE library collection: LP1_DSMZ cell viability assay (AID 1918982); further: nearly all actives have a fitted effect of over 35% in size
Description: as §2, §3, §4, §5, §6, §7, §8, §9, §10, §11, §12, §13, §14, §15, §16, §17, §18, §19, §20, §21

[6] = Quantitative High-Throughput drug screen in 47 multiple myeloma cell lines against the NCATS MIPE library collection: KMS28PE_JCRB cell viability assay (AID 1918983); further: nearly all actives have a fitted effect of over 35% in size; further: potency means the concentration at half of the fitted maximal effect
Procedure, shortened: as §1

[7] = Quantitative High-Throughput drug screen in 47 multiple myeloma cell lines against the NCATS MIPE library collection: L363_DSMZ cell viability assay (AID 1918984); further: nearly all actives have a fitted effect of over 40% in size; further: potency means the concentration at half of the fitted maximal effect
Procedure, shortened: as §1

[8] = Quantitative High-Throughput drug screen in 47 multiple myeloma cell lines against the NCATS MIPE library collection: KMS34_JCRB cell viability assay (AID 1918985); further: nearly all actives have a fitted effect of over 40% in size; further: potency means the concentration at half of the fitted maximal effect
Description: as §2, §3, §4, §5, §6, §7, §8, §9, §10, §11, §12, §13, §14, §15, §16, §17, §18, §19, §20, §21

[9] = Quantitative High-Throughput drug screen in 47 multiple myeloma cell lines against the NCATS MIPE library collection: MMM1_PLB cell viability assay (AID 1918976); conditions: MMM1 myeloma cells viability, CellTiter-Glo, 48 h
Procedure, shortened: as §1

[10] = Quantitative High-Throughput drug screen in 47 multiple myeloma cell lines against the NCATS MIPE library collection: MM1S_ATCC cell viability assay (AID 1918980); further: nearly all actives have a fitted effect of over 45% in size; further: potency means the concentration at half of the fitted maximal effect
Procedure, shortened: as §1

Measured: Potency

CN1C(=O)COc2c(C(=O)NC3CN4CCC3CC4)cc(Cl)cc21 (centres undefined)
inactive: [1] | [2] | [3] | [4] | [5] | [6]

C[C@]12CC[C@@H]3c4ccc(OC(=O)N(CCCl)CCCl)cc4CC[C@H]3[C@@H]1CC[C@@H]2OP(=O)(O)O
inactive: [1] | [2] | [3] | [5] | [7] | [8]

O=P1(N(CCCl)CCCl)NCCCO1 (centres undefined)
active: [9] 2.35 µM | [2] 8.33 µM | [7] 10.5 µM
inactive: [3] | [10] | [5]

CC(C)C[C@H](CN)CC(=O)O
active: [9] 11.8 µM
not listed: [7] | [10]
inactive: all other assays above

CC(C)c1cccc(C(C)C)c1O
active: [10] 8.33 µM
not listed: [7] | [9]
inactive: all other assays above

CN1C(=O)CCS(=O)(=O)C1c1ccc(Cl)cc1 (centres undefined)
active: [2] 20.9 µM | [10] 18.7 µM
not listed: [3] | [9]
inactive: all other assays above

COc1cc(OC)c(OC)cc1C=O
not listed: [1] | [9] | [10]
inactive: all other assays above

C[C@](O)(CS(=O)(=O)c1ccc(F)cc1)C(=O)Nc1ccc(C#N)c(C(F)(F)F)c1
active: [2] 0.296 µM | [10] 0.372 µM | [4] 2.35 µM | [6] 26.4 µM

C[C@]12CCC(=O)C=C1CC[C@@H]1[C@H]3CC[C@](C)(O)[C@@]3(C)CC[C@@H]12
active: [10] 38.2 µM
inactive: [2] | [3] | [6]

C[C@]12CC[C@H]3[C@@H](CC[C@@]45O[C@H]4C(O)=C(C#N)C[C@]35C)[C@H]1CC[C@H]2O
active: [10] 1.48 µM | [8] 16.6 µM
inactive: [2] | [3] | [5] | [6] | [7]

CC(NC(C)(C)C)C(=O)c1cccc(Cl)c1 (centres undefined)
inactive: [2] | [3] | [6] | [8]

CCC1(c2ccc(N)cc2)CCC(=O)NC1=O (centres undefined)
active: [9] 0.743 µM
not listed: [7]
inactive: all other assays above

O=C(O)CCCc1ccc(N(CCCl)CCCl)cc1
inactive: [3]
active: [4] 23.5 µM
